The panel holds about 83,000 compounds, 20% with a hit somewhere; the sample as a whole holds those more often.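 Interpretation: 100, growth as untreated; towards 0, rising growth inhibition; 0, no net growth; 0 to -100, cell death. Compounds scoring below 10 were considered active.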 Values without a mark were called inactive. Calls of active or inactive are those of the source.

One test deals with HCC-2998 colon. The test can be described thus: NCI-60 one-dose screen, 48 h (100 = growth as untreated, 0 = no growth, -100 = all killed). The following applies: 10 µM unless noted.
With `NC(=O)n1c(=O)n(-c2cccc(C(F)(F)F)c2)c(=O)c2cc(-c3ccc(F)cc3F)ccc21`, the growth is 10.7%. Same read-out and setting: as for `CCCCCc1ccc(S(=O)(=O)Nc2cc(-c3csc(N)n3)ccc2OC)cc1`, the figure is 111%; as for `COC(=O)c1cccc(NC2=CC(=O)C(C)=C(C)C2=O)c1`, 110%. Turning to `O=C(/C=C/c1cccc(C(F)(F)F)c1)Nc1cccc(C(F)(F)F)c1`, the growth was 57.4%.

The next test concerns KM12 colon. The test is described as above. Conditions: 10 µM unless noted.
In the case of `O=C1[C@@H]2Cc3c([nH]c4ccccc34)[C@H](c3ccc(Br)cc3)N2C(=O)CN1C1CCN(Cc2c(Cl)cccc2Cl)CC1`, the growth was 99.1%.

Turning to `O=C1/C(=C/C=C/c2ccco2)SC(=S)N1Cc1ccccc1`, the growth is 78.6%. On to `N#C/C(=N\Nc1ccc(F)cc1)C(=O)Nc1cc(-c2ccccc2)nn1-c1ccccc1`, for which the growth was 9.32% (active). Still for that read-out and setting: the figure for `Clc1ccc2c(N/N=C/c3c[nH]c4ccccc34)ccnc2c1` is -77.2% (active); for `CN1CCN(Cc2ccc(NC(=O)c3cncc(C#Cc4cnc5ccc(NCCO)nn45)c3)cc2C(F)(F)F)CC1` it is -4.28% (active); for `C#CCOc1ccc(/C=N/Nc2nc(-c3ccc(OC)cc3)cs2)cc1` it is 78.8%.

As to `Cc1ccc(/C(N)=N/C(N)=N/c2nc3ccccc3s2)cc1`, the growth is 64.1%.

Regarding `CC(=O)Nc1cc(N2CCOCC2)c2nc(NC(=O)c3[nH]c(C)c(Cl)c3Cl)sc2c1`, the growth was 82.4%.

As to `CN(C)c1ccc(/C=N/Nc2nc(N/N=C/c3ccc(N(C)C)cc3)nc(N3CCCCC3)n2)cc1`, the growth was 93%. Still for that read-out and setting: the figure for `N#Cc1c(-c2cccs2)cc(-c2cnccn2)nc1SCC(=O)N/N=C/c1ccc(Cl)cc1` is 96.5%. Regarding `COc1ccc(OC)c(NC(=O)CCCCCCNC(=O)C(O)(O)C(F)(F)F)c1`, the growth was 43.5%. Still for that read-out and setting: as for `C/C(=N/N)c1nnn(-c2ccc(Br)cc2)c1C`, the figure is 99.4%. Same read-out and setting: the figure for `CC(C)NC(=O)c1cc(-c2ccc(NC(=O)Nc3ccc(F)c(C(F)(F)F)c3)cc2)nc2cccnc12` is 89.6%; for `COc1cc(C(C)=C(c2ccc(OCCN(C)C)cc2)c2ccc(OCCN(C)C)cc2)ccc1F` it is 109%; for `CN1CCN(CC#CCn2c3c(c4ccccc42)C[C@]2(C)[C@H]4CC=C5[C@@H]6CC(C)(C)CC[C@]6(C(=O)N6CCOCC6)CC[C@@]5(C)[C@]4(C)CC[C@H]2C3(C)C)CC1` it is 66%.

Consider `COc1cc(/C=C2/C(=O)Nc3ccc(Cl)cc32)ccc1OCc1ccc(Cl)cc1`, for which the growth is 100%. Same read-out and setting: the figure for `Cc1[nH]c(C(=O)Nc2ccccc2OCc2cccc(C(=O)NC3CCCNC3)c2)c(Cl)c1Cl` (stereo unspecified) is -78.4% (active); for `O=S(=O)(NCCCNc1nccc(-c2[nH]c(-c3ccccc3)nc2-c2ccc(F)c(O)c2)n1)c1ccccc1` it is 98.8%. As to `COc1ccc(Cn2cc(C#N)c(N)c2C(C)=O)cc1`, the growth was 98.7%. Same read-out and setting: as for `CC(Nc1ncnc2ccc(-c3cnc4cnccn34)cc12)c1ccccc1` (stereo unspecified), the figure is 41.6%; as for `O=C(NCCNc1cc(-c2cn(-c3ccccc3)nc2-c2cccc(O)c2)ccn1)Nc1cc(C(F)(F)F)cc(C(F)(F)F)c1`, 1.09% (active). For `C#CCN(C)CCCOc1ccc(NC(=O)CCCCCCC(=O)NO)cc1Cl`, the growth was 24.8%. Turning to `O=C(CSc1nnc(-c2ccc(Cl)cc2)n1-c1ccccc1)Nc1ccc(Cl)cc1`, the growth was 57.6%. Same read-out and setting: the figure for `CN1CCN(Cc2ccc(/C=N/Nc3ccnc4cc(Cl)ccc34)cc2)CC1` is 74.8%; for `N#Cc1c(-c2cccs2)cc(-c2cnccn2)nc1SCC(=O)N/N=C/c1cccs1` it is 47.6%; for `CCCCCCN1C=C/C(=C\C(=O)n2ccc3ccccc32)c2ccccc21` it is 67.1%. Still for that read-out and setting: the figure for `Cn1cc(-c2nnc(N)nc2-c2c[nH]c3ccc(F)cc23)c2cc(Br)ccc21` is 22.5%; for `CN1CCN(c2ccc(Nc3nc(NCCCNS(=O)(=O)c4cccc(F)c4)c4sccc4n3)cc2)CC1` it is 54%. As to `CNC(=O)c1cc(-c2ccc(NC(=S)Nc3cccc(C(F)(F)F)c3)cc2)nc2cccnc12`, the growth was 98.8%. Still for that read-out and setting: as for `NC(N)=NS(=O)(=O)c1ccc(N=Nc2c(N)nn(-c3ccc([N+](=O)[O-])cc3[N+](=O)[O-])c2N)cc1`, the figure is 101%. On the same count and under the same terms, the figure for `N#Cc1c(-c2cccs2)cc(-c2cnccn2)nc1SCC(=O)N/N=C/c1ccncc1` is 100%; for `CCCCCC[n+]1ccc(SCC(=O)n2ccc3ccccc32)c2ccccc21` it is 84.3%.

The values are drawn from PubChem BioAssay (NCI).
